Reference: PubChem BioAssay AID1159580 (chemical genetic matrix, 2015)
The whole screen tested about 5,500 compounds, of which about 2,000 (36%) were called active. Inconclusive results (about 18%) are left out. No stated cut-off is given here; in the data, active means normalized growth mostly below about 0.91 (no sharp cut-off); inconclusive means no clear call, values can overlap the other calls; inactive means mostly above about 0.92. This is one part of the list.

Test: chemical genetic growth profiling, strain panel (AID 1159580);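 further: tested at 20 µM; growth read once vehicle control cultures reached saturation at 30 °C; 1 = growth at the plate median or of vehicle wells; lower values mean less growth of the strain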
Conditions: growth OD

Measured: normalized growth

NS(=O)(=O)c1cc(C2(O)NC(=O)c3ccccc32)ccc1Cl (stereo unspecified)
inactive: S. cerevisiae deletion strains, locus YJR075W, strain HOC1, active compounds read low 1.03 | S. cerevisiae deletion strains, locus YKL009W, strain mrt4, active compounds read low 1.01 | S. cerevisiae deletion strains, locus YKL068W, active compounds read low 1.01 | S. cerevisiae deletion strains, locus YKL085W, strain MDH1 (second series), active compounds read low 1.01 | S. cerevisiae deletion strains, locus YKL085W, strain MDH1, active compounds read low 1.01 | S. cerevisiae deletion strains, locus YKL160W, strain elf1, active compounds read low 0.991 | S. cerevisiae deletion strains, locus YKL190W, strain CNB1, active compounds read low 1.01 | S. cerevisiae deletion strains, locus YKR001C, strain vps1, active compounds read low 1.02 | S. cerevisiae deletion strains, locus YKR026C, strain gcn3, active compounds read low 0.978 | S. cerevisiae deletion strains, locus YKR091W, strain srl3, active compounds read low 0.987 | S. cerevisiae deletion strains, locus YLL001W, strain dnm1, active compounds read low 0.972 | S. cerevisiae deletion strains, locus YLL026W, active compounds read low 0.988 | S. cerevisiae deletion strains, locus YLL041C, strain sdh2, active compounds read low 0.981 | S. cerevisiae deletion strains, locus YLR027C, strain aat2, active compounds read low 0.994 | S. cerevisiae deletion strains, locus YLR039C, strain RIC1, active compounds read low 1.01 | S. cerevisiae deletion strains, locus YLR058C, strain SHM2, active compounds read low 1.03 | S. cerevisiae deletion strains, locus YLR102C, strain apc9, active compounds read low 1.01 | S. cerevisiae deletion strains, locus YLR113W, strain HOG1, active compounds read low 0.969 | S. cerevisiae deletion strains, locus YLR221C, strain rsa3, active compounds read low 0.981 | S. cerevisiae deletion strains, locus YLR258W, strain gsy2, active compounds read low 0.999 | S. cerevisiae deletion strains, locus YLR262C, strain YPT6 (second series), active compounds read low 1.01 | S. cerevisiae deletion strains, locus YLR262C, strain YPT6, active compounds read low 1.04 | S. cerevisiae deletion strains, locus YLR268W, strain sec22, active compounds read low 1.03 | S. cerevisiae deletion strains, locus YLR320W, strain mms22, active compounds read low 0.976 | S. cerevisiae deletion strains, locus YLR330W, strain CHS5, active compounds read low 1.02 | S. cerevisiae deletion strains, locus YLR342W, strain FKS1 (second series), active compounds read low 1.01 | S. cerevisiae deletion strains, locus YLR342W, strain FKS1, active compounds read low 0.987 | S. cerevisiae deletion strains, locus YLR357W, strain rsc2, active compounds read low 1 | S. cerevisiae deletion strains, locus YLR370C, strain arc18, active compounds read low 0.986 | S. cerevisiae deletion strains, locus YLR371W, strain rom2, active compounds read low 1.02 | S. cerevisiae deletion strains, locus YLR384C, strain iki3, active compounds read low 0.987 | S. cerevisiae deletion strains, locus YLR418C, strain cdc73, active compounds read low 1.03 | S. cerevisiae deletion strains, locus YML016C, strain PPZ1, active compounds read low 1.01 | S. cerevisiae deletion strains, locus YML032C, strain rad52, active compounds read low 1.02 | S. cerevisiae deletion strains, locus YML120C, strain ndi1, active compounds read low 0.983 | S. cerevisiae deletion strains, locus YML124C, strain tub3, active compounds read low 1.02 | S. cerevisiae deletion strains, locus YMR058W, strain fet3, active compounds read low 1.01 | S. cerevisiae deletion strains, locus YMR078C, strain ctf18, active compounds read low 1.02 | S. cerevisiae deletion strains, locus YMR125W, strain sto1, active compounds read low 1.01 | S. cerevisiae deletion strains, locus YMR129W, active compounds read low 0.985 | S. cerevisiae deletion strains, locus YMR205C, strain PFK2, active compounds read low 0.99 | S. cerevisiae deletion strains, locus YMR223W, strain ubp8, active compounds read low 1.02 | S. cerevisiae deletion strains, locus YMR231W, strain pep5, active compounds read low 0.994 | S. cerevisiae deletion strains, locus YMR263W, strain SAP30, active compounds read low 1.01 | S. cerevisiae deletion strains, locus YMR307W, strain GAS1, active compounds read low 0.984 | S. cerevisiae deletion strains, locus YNL067W, strain RPL9B, active compounds read low 1.02 | S. cerevisiae deletion strains, locus YNL071W, strain lat1, active compounds read low 0.989 | S. cerevisiae deletion strains, locus YNL153C, strain GIM3, active compounds read low 1.02 | S. cerevisiae deletion strains, locus YNL183C, strain NPR1, active compounds read low 0.948 | S. cerevisiae deletion strains, locus YNL209W, strain ssb2, active compounds read low 0.997 | S. cerevisiae deletion strains, locus YNL233W, strain BNI4, active compounds read low 1.02 | S. cerevisiae deletion strains, locus YNL248C, strain rpa49, active compounds read low 1.02 | S. cerevisiae deletion strains, locus YNL250W, strain rad50, active compounds read low 0.992 | S. cerevisiae deletion strains, locus YNL271C, strain bni1, active compounds read low 1.02 | S. cerevisiae deletion strains, locus YNL298W, strain CLA4, active compounds read low 1.03 | S. cerevisiae deletion strains, locus YNL307C, strain MCK1, active compounds read low 1.02 | S. cerevisiae deletion strains, locus YNL322C, strain KRE1 (second series), active compounds read low 0.983 | S. cerevisiae deletion strains, locus YNL322C, strain KRE1, active compounds read low 1 | S. cerevisiae deletion strains, locus YNR049C, strain mso1, active compounds read low 0.997 | S. cerevisiae deletion strains, locus YNR052C, strain pop2, active compounds read low 1.01 | S. cerevisiae deletion strains, locus YOL006C, strain TOP1, active compounds read low 1.1 | S. cerevisiae deletion strains, locus YOL012C, strain htz1 1.12 | S. cerevisiae deletion strains, locus YOL147C, strain pex11, active compounds read low 1.01 | S. cerevisiae deletion strains, locus YOR001W, strain rrp6, active compounds read low 0.987 | S. cerevisiae deletion strains, locus YOR061W, strain CKA2, active compounds read low 1.01 | S. cerevisiae deletion strains, locus YOR069W, strain VPS5, active compounds read low 1.01 | S. cerevisiae deletion strains, locus YOR070C, strain gyp1, active compounds read low 0.991 | S. cerevisiae deletion strains, locus YOR080W, strain dia2, active compounds read low 0.976 | S. cerevisiae deletion strains, locus YOR083W, strain WHI5, active compounds read low 0.98 | S. cerevisiae deletion strains, locus YOR106W, strain vam3, active compounds read low 1.01 | S. cerevisiae deletion strains, locus YOR136W, strain idh2, active compounds read low 1.03 | S. cerevisiae deletion strains, locus YOR144C, strain elg1, active compounds read low 1.02 | S. cerevisiae deletion strains, locus YOR184W, strain ser1, active compounds read low 1.03 | S. cerevisiae deletion strains, locus YOR231W, strain MKK1, active compounds read low 0.976 | S. cerevisiae deletion strains, locus YOR265W, strain rbl2, active compounds read low 0.993 | S. cerevisiae deletion strains, locus YOR270C, strain vph1, active compounds read low 1.01 | S. cerevisiae deletion strains, locus YOR290C, strain snf2, active compounds read low 0.986 | S. cerevisiae deletion strains, locus YOR316C, strain cot1, active compounds read low 1.02 | S. cerevisiae deletion strains, locus YPL051W, strain arl3, active compounds read low 0.981 | S. cerevisiae deletion strains, locus YPL055C, strain LGE1, active compounds read low 1.02 | S. cerevisiae deletion strains, locus YPL078C, strain atp4, active compounds read low 0.984 | S. cerevisiae deletion strains, locus YPL106C, strain sse1, active compounds read low 0.948 | S. cerevisiae deletion strains, locus YPL240C, strain hsp82, active compounds read low 0.99 | S. cerevisiae deletion strains, locus YPL241C, strain CIN2, active compounds read low 1.01 | S. cerevisiae deletion strains, locus YPL256C, strain CLN2, active compounds read low 0.96 | S. cerevisiae deletion strains, locus YPR119W, strain clb2, active compounds read low 1.01 | S. cerevisiae deletion strains, locus YPR141C, strain kar3, active compounds read low 1.03 | S. cerevisiae deletion strains, locus YPR163C, strain tif3, active compounds read low 1.01 | S. cerevisiae deletion strains, locus YPR167C, strain met16, active compounds read low 1.02 | S. cerevisiae deletion strains, strain wtn01, active compounds read low 1.04 | S. cerevisiae strains, strain wild type, active compounds read low 1.01
